Laboratory results reported in PubChem BioAssay AID2315 (National Center for Advancing Translational Sciences (NCATS), 2010).
The campaign covered roughly 290,000 compounds. About 27,000 (9.3%) were called active. Rule as the data show it: active = inhibition mostly above about 28% (no sharp cut-off); inactive = mostly below about 43%. The full list was thinned out, with actives kept by preference.

Test: A qHTS for Small Molecule Inhibitors of Shiga Toxin; as to inhibition: 0% is about no effect
Conditions: Vero cells, Shiga toxin protein synthesis inhibition reporter; at 38.7 µM, active compounds read high

Compound	inhibition
Cc1nnc(NC(=O)C(c2ccccc2)c2ccccc2)s1	-9.41% (inactive)
COc1cccc(NC(=O)CN2CCN(c3nc(-c4cccc(OC)c4)cs3)CC2)c1	-2.33% (inactive)
S=C(c1ccccc1)N1CCCC1	-8.23% (inactive)
Cc1ccc(CNC(=O)CCN2C(=O)[C@@H]3Cc4ccccc4CN3C2=O)cc1	8.09% (inactive)
CC(C)c1nnc(NC(=O)CCC(=O)N2CCN(c3cccc(Cl)c3)CC2)s1	-4.62% (inactive)
O=C1OC2(CCCCC2)CC2=C1C1O[C@](c3ccsc3)(Cc3ccccc31)O2	inactive
CCOc1ccc(CN2CCNC(=O)C2CC(=O)NCCCC2CCCC2)cc1 (stereo not drawn)	19% (active)
CCOc1ccc(C(=O)Nc2ccncc2)cc1	77.7% (inactive)
COc1ccc(-c2cn[nH]c2-c2ccc(OC)cc2)cc1	-4.19% (inactive)
O=C(NCc1ccc2c(c1)OCO2)c1ccc(Cl)s1	50.7% (inactive)
COC(=O)c1cc(-c2cccs2)nc2ccccc12	-1.63% (inactive)
Cn1c(CCc2ccccc2)nnc1SCC(N)=O	-2.98% (inactive)
CC(=O)Nc1cccc(-c2nc3ccccc3s2)c1C	60.4% (active)
Cc1nn(CC2CC2)c(=O)n1N(C)c1ncc(C(F)(F)F)cc1Cl	-23.8% (inactive)
COc1ccccc1CN1CCNC(=O)C1CC(=O)N(C)CC1CCOCC1 (stereo not drawn)	-2.77% (inactive)
Cc1ccc(N2CCN(c3ccc([N+](=O)[O-])cn3)CC2)c(C)c1	-5.14% (inactive)
Cc1ccc2nc(S(=O)(=O)O)[nH]c2c1	-4.97% (inactive)
COc1ccc(OC)c(CNC(=O)CCc2nc(-c3cccs3)no2)c1	4.93% (inactive)
Cc1nc2cc(NC(=O)Nc3cccc(F)c3)ccc2n1C	27.6% (active)
COc1ccc(CCNc2nc3ccc(C)cc3n3cnnc23)cc1OC	4.18% (inactive)
NNC(=O)COc1ccc(C2SCCS2)cc1	20.4% (inactive)
CC(=O)Oc1cccc(N2C(=O)CC(Nc3ccc(N4CCOCC4)cc3)C2=O)c1 (stereo not drawn)	58.2% (active)
COc1ccc(S(=O)(=O)N/N=C\c2ccc(OC)c(COc3ccc(C)cc3[N+](=O)[O-])c2)cc1	-12.5% (inactive)
Oc1ccc(N2CCN(C(=S)NCc3ccccc3)CC2)cc1	17.4% (inactive)

Compound	inhibition
COc1ccc(CNC(=O)CN(Cc2ccccc2Cl)C(=O)c2csnn2)cc1	-3.03% (inactive)
CN(CC1CCCN(CCc2cccc(C(F)(F)F)c2)C1)C(=O)c1ccc2nc[nH]c2c1 (stereo not drawn)	-2.32% (inactive)
CCc1nnc(NC(=O)CCC(=O)N2CCN(c3cc(C)ccc3C)CC2)s1	2.43% (inactive)
O=C(CN(c1cc(C(F)(F)F)ccc1Cl)S(=O)(=O)c1ccccc1)NCc1cccnc1	-32% (inactive)
CCCNC(=O)C(=O)Nc1cc2c3c(c1)CCC(=O)N3CCC2	5.83% (inactive)
CC(Sc1nc(-c2ccccc2)cc(C(F)(F)F)n1)C(=O)Nc1ccc2c(c1)OCO2 (stereo not drawn)	-14.3% (inactive)
C/C(=N\N1CCN(Cc2ccc(C)cc2)CC1)c1ccco1	31.8% (active)
Cc1ccc(CNC(=O)Cc2cn(C)c3ccccc23)cc1	12.6% (inactive)
COC(=O)c1cccc(N(C(=O)CNC(=O)c2cccs2)C(C(=O)NCC2CCCO2)c2ccc(OC)c(OC)c2)c1 (stereo not drawn)	22.3% (inactive)
O=C(c1ccco1)N1CCN(C(=O)c2ccc(COc3ccc(F)cc3)o2)CC1	2.42% (inactive)
CCc1ccccc1NC(=O)NCCN1CCCCC1	-9.72% (inactive)
O=C1Nc2cc(C(=O)N3CCC(N4CCCCC4)CC3)ccc2S/C1=C\c1ccccc1	-12.8% (inactive)
O=C(NC(=S)Nc1ccc(NC(=O)c2cccs2)cc1)c1ccc([N+](=O)[O-])cc1	36.1% (inactive)
FC(F)(F)Oc1ccc(-c2cn3cccnc3n2)cc1	54.1% (active)
COc1ccccc1CCNS(=O)(=O)c1cc2c3c(c1)C(C)C(=O)N3CCC2 (stereo not drawn)	-4.37% (inactive)
CC1CCC(NC(=O)c2ccc(N3CCCC3=O)cc2)CC1 (stereo not drawn)	56.6% (active)
COc1cc(OC)c(NC(=O)C2CCCN2C(=O)OCc2ccccc2)cc1Cl (stereo not drawn)	-6.5% (inactive)
O=S(O)S(=O)(=O)O	6.15% (inactive)
Oc1ccc(-c2[nH]ncc2-c2nc3ccccc3s2)c(O)c1	13.6% (inactive)
Cc1ccc(C)c(NC(=O)CCC(=O)NNC(=O)c2cccs2)c1	-2.76% (inactive)
Cc1ccc2c(c1)N(CC(=O)NCCc1ccc(Cl)cc1)C(=O)c1cccnc1O2	4.91% (inactive)
CCc1ccc(C(=O)NC(=S)Nc2ccccc2N2CCOCC2)cc1	-5.58% (inactive)
O=C(CNC(=O)c1cccs1)N/N=C/c1cccc(Br)c1	-5.46% (inactive)
C=CCn1c(SCC(=O)NCC2CCCO2)nc2sc(C)c(C)c2c1=O (stereo not drawn)	-9.53% (inactive)

Compound	inhibition
COCCc1nn2c(=O)cc(COC(=O)c3cc(OC)c(OC)c(OC)c3)nc2s1	-8.18% (inactive)
O=C(Nc1ccc(S(=O)(=O)Nc2ncccn2)cc1)C12CC3CC(CC(C3)C1)C2	17.2% (inactive)
CC(Cc1cccs1)NCc1ccc(Cl)cc1 (stereo not drawn)	-11.1% (inactive)
Cc1ccc2nc(-c3ccc(NC(=O)CN(C)S(=O)(=O)c4ccccc4)cc3)sc2c1	84.9% (active)
COc1ccc(C(=O)N[C@H](C(=O)NCc2ccccc2)C(C)C)cc1	2.84% (inactive)
CCN(CC(=O)NCCCN1CCOCC1)S(=O)(=O)c1cc(Cl)ccc1Cl	10.6% (inactive)
Cc1cc(-c2ccc(C)c(S(=O)(=O)NC(C)Cc3ccco3)c2)on1 (stereo not drawn)	-1.68% (inactive)
O=C(COc1ccc(-c2ccccc2)cc1)NN=C1CCCC1	-0.705% (inactive)
COc1ccc(S(=O)(=O)c2c[nH]c(=S)[nH]c2=O)cc1Cl	-4.21% (inactive)
Cc1ccc(-c2csc(-c3c[nH]c4ccccc34)n2)cc1	111% (active)
O=C(Nc1cccc(Cl)c1)c1cc(S(=O)(=O)N2CCCCC2)c[nH]1	-7.57% (inactive)
O=C1CC(c2ccccc2)=NN1c1ccc([N+](=O)[O-])cc1	55% (active)
Cc1ccc2[nH]c(=O)c(CN(C)S(=O)(=O)c3cccc4nonc34)cc2c1	-4.87% (inactive)
O=C(CNC(=O)c1ccco1)OCC(=O)c1ccccc1	46.8% (inactive)
COc1ccc(C)cc1N(CC(=O)N1CCCC1)S(=O)(=O)c1ccccc1	8.24% (inactive)
CC(=O)c1cccc(NC(=S)N2CCN(S(C)(=O)=O)CC2)c1	-3.09% (inactive)
Cc1ccccc1C(CC(=O)c1cccs1)C(C#N)C#N (stereo not drawn)	60.4% (active)
CC(=O)[C@@]12O[C@@H]1C[C@H]1[C@@H]3CC[C@H]4C[C@@H](O)CC[C@]4(C)[C@H]3CC[C@@]12C	33.3% (inactive)
COCCNC(=O)COc1ccccc1C	-1.68% (inactive)
Cc1cc(Nc2ccccc2)n(C(=O)c2ccc(N)cc2)n1	47.2% (active)
S=C(NCc1ccco1)NCc1ccccc1Cl	12.9% (inactive)
COc1ccc(-n2nnnc2-c2nc3ccccc3s2)cc1	77.2% (active)
Cc1ccc(NS(=O)(=O)c2ccc(-c3coc(C)n3)cc2)c(C)c1	-3.55% (inactive)
CC(=O)c1ccc(N2CCN(C(=O)C3CCN(S(=O)(=O)c4ccc5c(c4)CC(C)N5C(=O)C4CC4)CC3)CC2)cc1 (stereo not drawn)	22.9% (inactive)

Compound	inhibition
COc1ccc(Nc2ncc(F)c(N3CCOCC3)n2)cc1	68.5% (active)
CC(NC(=O)C(=O)Nc1nccs1)c1ccccc1 (stereo not drawn)	-4.59% (inactive)
O=C(Nc1nnc(C2CC2)s1)c1ccccn1	109% (active)
CCOC(=O)c1sc(=NC(=O)/C=C/c2cccs2)n(C)c1C	88% (active)
Brc1ccc(-c2noc(-c3ccccc3)n2)o1	139% (active)
O=C(/C=C/c1cnc2ccccc2n1)NC1CCCCCC1	112% (active)
Cc1ccc(Cn2cc(C(=O)NN)c(=O)c3ccc(F)cc32)cc1	-5.32% (inactive)
O=C(NCC1CC1)C1(C(F)(F)F)C/C(=C\CCO)CCCO1 (stereo not drawn)	2.98% (inactive)
Cc1ccc(OCC(=O)Nc2ccc(NC(=O)c3cccs3)cc2)c(C)c1	25.9% (inactive)
CS(=O)(=O)c1sc2nc(-c3ccccc3)cc(-c3ccccc3)c2c1N	-3.26% (inactive)
Cc1nc(CN(C)C(=O)CC2C(=O)NCCN2Cc2ccc(F)cc2)cs1 (stereo not drawn)	-21.9% (inactive)
O=C(c1ccc(Cl)cc1)n1cnc2ccccc21	-4.02% (inactive)
COc1ccc(C)cc1N(CC(=O)NC(C)c1ccccc1)S(C)(=O)=O (stereo not drawn)	-6.92% (inactive)
COc1ccc(C2CC(c3cccs3)=NN2C(=O)CCC(=O)O)cc1OC (stereo not drawn)	-4.61% (inactive)
CC(C)n1cnc2c(Nc3cccc(Cl)c3)nc(N(CCO)CCCO)nc21	-2.33% (inactive)
Cc1cccc(NC(=O)N2CCCCCC2)c1C	46.2% (inactive)
CCN(CCCNC(=O)c1ccc2c(c1)NC(=O)CN2C)c1cccc(C)c1	-5.92% (inactive)
COC(=O)c1ccccc1N=Nc1c(C)[nH][nH]c1=O	1.81% (inactive)
Cc1nnc(N/N=C/c2cccs2)[nH]c1=O	3.51% (inactive)
O=C(C[n+]1ccccc1)N/N=C/c1ccc(O)cc1	30.3% (inactive)
CC(C(=O)NCC1CCCCC1)N(C)Cc1cccc(Cl)c1 (stereo not drawn)	25.2% (inactive)
